Inconclusive results are not listed. Calls of active or inactive are those of the source. Rule for the calls: active = hit-call score of the fitted dose curve at least 0.9, where 1 is the maximum; inconclusive = response in the unintended direction; inactive = score below 0.9.

Estrogen receptor (Homo sapiens), sequence (P03372 whole entry, looked up): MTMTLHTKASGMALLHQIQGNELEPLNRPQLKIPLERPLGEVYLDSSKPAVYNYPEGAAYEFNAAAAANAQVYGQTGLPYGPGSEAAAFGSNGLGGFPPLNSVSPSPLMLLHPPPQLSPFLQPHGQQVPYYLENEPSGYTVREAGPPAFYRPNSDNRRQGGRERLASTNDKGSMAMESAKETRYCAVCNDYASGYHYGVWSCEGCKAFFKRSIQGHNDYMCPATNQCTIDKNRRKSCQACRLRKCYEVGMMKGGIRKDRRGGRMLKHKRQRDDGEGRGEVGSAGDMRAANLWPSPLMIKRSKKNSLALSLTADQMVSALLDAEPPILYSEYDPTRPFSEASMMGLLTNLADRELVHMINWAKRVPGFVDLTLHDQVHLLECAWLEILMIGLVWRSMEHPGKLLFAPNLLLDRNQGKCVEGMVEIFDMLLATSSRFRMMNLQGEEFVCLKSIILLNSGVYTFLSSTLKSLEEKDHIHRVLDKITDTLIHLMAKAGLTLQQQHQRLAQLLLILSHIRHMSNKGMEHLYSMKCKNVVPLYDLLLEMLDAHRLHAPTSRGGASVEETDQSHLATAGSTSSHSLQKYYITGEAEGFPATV

The target in the assay is Estrogen receptor (Homo sapiens) (UniProt P03372). The experiment in a line: ERF_TW_NR_COA_hESR1: Eurofins (ERF) Nuclear Receptor (NR) Functional Coactivator Assay for human Estrogen Receptor alpha (ERa) Agonism. On the procedure:
ERF_TW_NR_COA_hESR1 is a biochemical, single-readout assay that uses extracted gene-proteins in a cell-free assay. Measurements were taken 0.16 hours after chemical dosing in a 96-well plate. See ERalpha Human Estrogen NHR Functional Agonist Coactivator Assay, Panlabs.ERF_TW_NR_COA_hESR1 is an assay component calculated from the ERF_TW_NR_COA_hESR1 assay. It is designed to measure FRET using a type of binding reporter as detected by fluorescence intensity of estriol with fluorimetry technology.Data from the assay component ERF_TW_NR_COA_hESR1 was analyzed at the assay endpoint, ERF_TW_NR_COA_hESR1, in the positive analysis fitting direction relative to DMSO as the negative control and baseline of activity. Using a type of binding reporter, gain-of-signal activity can be used to understand changes in binding as they relate to gene ESR1. To generalize the intended target to other relatable targets, this assay endpoint is annotated to the nuclear receptor intended target family, where the subfamily is steroid.
Test compound and/or vehicle is incubated with the 7 nM estrogen receptor alpha (ERalpha)-LBD and coactivator peptide for 10 minutes at RT. Determination of the amount of complex formed is read spectrofluorimetrically at 520 nm/490 nm. Test compound-induced increase fluorescence by 50 percent or more (>/=50%) relative to the 1 uM Estriol response indicates possible ERalpha receptor agonist activity.
Consider `FC(F)(I)C(F)(F)C(F)(F)C(F)(F)I`, for which the outcome was inactive.

Take `OCCC(F)(F)C(F)(F)C(F)(F)C(F)(F)C(F)(F)C(F)(F)C(F)(F)C(F)(F)F`: the outcome was inactive.

Consider `N=C(N)C(F)(F)C(F)(F)C(F)(F)C(F)(F)C(F)(F)C(F)(F)C(F)(F)F`, for which the compound was classed as inactive.

As to `C=CC(=O)OCC(F)(F)C(F)(F)C(F)(F)C(F)(F)C(F)(F)C(F)(F)C(F)(F)C(F)F`, the AC50 was 37.5 µM (active).

With `OCCC(F)(F)C(F)(F)C(F)(F)C(F)(F)C(F)(F)C(F)(F)F`, the concentration at half-maximal activity (AC50) is 50.2 µM (active).

For `FC(F)(F)C(F)(F)C(F)(F)C(F)(F)C(F)(F)C(F)(F)I`, the half-maximal activity concentration (AC50) is 4.11 µM (active).

Take `FC(F)(I)C(F)(F)C(F)(F)C(F)(F)C(F)(F)C(F)(F)I`: the AC50 is 7.81 µM (active).

With `NC(=O)C(F)(F)C(F)(F)C(F)(F)C(F)(F)C(F)(F)C(F)(F)C(F)(F)F`, the outcome was inactive.

Take `O=C(CC(=O)C(F)(F)C(F)(F)C(F)(F)F)c1cccs1`: the compound was called inactive.

As for `OCC(F)(F)C(F)(F)C(F)(F)C(F)(F)C(F)(F)C(F)(F)C(F)(F)C(F)(F)CO`, the AC50 is 0.467 µM (active).

As for `OCCCC(F)(F)C(F)(F)C(F)(F)C(F)(F)C(F)(F)C(F)(F)C(F)(F)F`, the AC50 is 43.3 µM (active).

Consider `OCC(F)(F)C(F)(F)C(F)(F)C(F)(F)C(F)(F)C(F)(F)CO`, for which the AC50 is 1.53 µM (active).

Take `O=P(O)(O)OCCC(F)(F)C(F)(F)C(F)(F)C(F)(F)C(F)(F)C(F)(F)F`: the AC50 was 9.12 µM (active).

Source of the values: PubChem BioAssay AID2284377 (EPA ToxCast).
